Reference: PubChem BioAssay

Assay: basal RPMI8226 mitochondrial membrane potential changes, profiling panel, cell-based, JC-1 fluorescence, 24 h, 100 nL compound (AID 1169); note: test concentration not given here
Settings: RPMI8226 myeloma, JC-1 mitochondrial potential fluorescence, higher = more signal

Compared with `CN(C)C(=O)[C@@]1(CCS(=O)(=O)c2ccccc2)N=C(c2ccc(OCCCO)cc2)O[C@H]1c1ccccc1CN=[N+]=[N-]`, `CN(C)C(=O)[C@]1(Cc2ccccc2N=[N+]=[N-])N=C(c2ccc(OCCCO)cc2)O[C@@H]1c1ccccc1CN=[N+]=[N-]` is lower in z-score: -0.114 for the first, -0.992 for the second.

First: Cc1ccc(S[C@]2(C(=O)NCc3ccccc3)CC(=O)N(C3Cc4ccccc4C3)[C@@H]2c2ccc(CO)cc2I)cc1
Second: COC(=O)[C@@]1(Cc2ccc(F)cc2)[C@H]2c3cc(C(=O)N4CCCC4)n(Cc4ccccc4)c3C[C@H]2CN1C(=O)c1ccccc1
The z-score of the first is lower: -0.686 for the first, -0.104 for the second.

First: C=C(C)[C@@H]1CC=C(C(O)C2C=CC3C(=O)N(C4CCCCC4)C(=O)C3N2Nc2ccc(OC)cc2)CC1 (some centres not stated)
Second: COc1ccc([Si](C)(C)[C@@H]2[C@@H](CCO)O[C@]3(C(=O)N(Cc4ccccc4)c4ccc(N5CCCCC5=O)cc43)[C@H]2C)cc1
The z-score of the first is higher: -0.393 for the first, -0.776 for the second.

Compared with `CC(C)(C)N1CC=CC23O[C@@H]4C=CCCOC(=O)C4[C@H]2C(=O)N(CCCO)[C@@H]3C1=O` (some centres not stated), `CC(=O)NCCCC[C@@H]1NC(=O)[C@@H]2C[C@H](C(=O)NCCCC[N+](C)(C)C)[C@H](c3cccc(OCCO)c3)N2C1=O` is lower in z-score: 0.846 for the first, 0.287 for the second.

First: COC(=O)[C@@]1(Cc2ccc(OC)cc2)[C@H]2c3cc(C(=O)N4CCCC4)n(Cc4ccc(C)o4)c3C[C@H]2CN1C(=O)c1ccccc1
Second: COC(=O)[C@@]1(Cc2ccccc2)[C@H]2c3cc(C(=O)N4CCCC4)n(Cc4ccc(OC(F)(F)F)cc4)c3C[C@H]2CN1C(=O)c1ccccc1
The z-score of the first is lower: -0.815 for the first, -0.717 for the second.

Going from `[N-]=[N+]=NCc1ccccc1C[C@]1(C(=O)NCCN2CCOCC2)N=C(c2ccc(OCCCO)cc2)O[C@H]1c1ccccc1` to `COCCCNC(=O)[C@]1(Cc2ccccc2CN=[N+]=[N-])N=C(c2ccc(OCCCO)cc2)O[C@@H]1c1ccccc1CN=[N+]=[N-]`, the z-score falls from -0.636 to -1.18.

Going from `CCCCCCC#C[Si](O[C@H](c1ccccc1)c1cn(Cc2cccc(Cl)c2)nn1)(C(C)C)C(C)C` to `CCCC[C@@H](O)C1=C(COc2ccccc2)Cn2c(=O)n(-c3ccccc3)c(=O)n2[C@H]1CO`, the z-score rises from -0.149 to 0.42.

First: COCCOC(=O)N1C(=O)[C@@]2(c3cc(C#CC4(O)CCCCCC4)ccc31)[C@H](C(=O)N1CCN(c3ncccn3)CC1)[C@H]1C(=O)O[C@H](c3ccccc3)[C@H](c3ccccc3)N1[C@@H]2c1ccc(O)cc1
Second: O=C1O[C@H](c2ccccc2)[C@H](c2ccccc2)N2[C@H]1[C@@H](C(=O)N1CCN(c3ncccn3)CC1)[C@]1(C(=O)Nc3ccc(C#CCCO)cc31)[C@H]2c1ccccc1OCCO
The z-score of the first is higher: -0.57 for the first, -0.794 for the second.

Compared with `COc1ccc(C(=O)Nc2ccc3c(c2)[C@]2(O[C@@H](CCO)[C@H]([Si](C)(C)c4ccc(OC)cc4)[C@H]2C)C(=O)N3Cc2ccccc2)cc1`, `COc1ccc([Si](C)(C)[C@H]2[C@H](CCn3cc(CCO)nn3)O[C@@]3(C(=O)N(Cc4cccc(N5C(=O)c6cccc7cccc5c67)c4)c4ccccc43)[C@@H]2C)cc1` is lower in z-score: -0.965 for the first, -1.05 for the second.

Compared with `C#CCNS(=O)(=O)N(C)C`, `COCCCNC(=O)[C@]1(CCS(=O)(=O)c2ccccc2)N=C(c2ccc(OCCCO)cc2)O[C@@H]1c1ccccc1` is lower in z-score: 0.0262 for the first, -0.74 for the second.

Compared with `C=CCOC(=O)[C@H]1[C@@H]2C(=O)O[C@@H](c3ccccc3)[C@@H](c3ccccc3)N2[C@@H](c2ccc(OCCOC(=O)[C@H]3C[C@H]4C(=O)N[C@@H](CCCCN(C)C)C(=O)N4[C@H]3c3ccc(O)cc3)cc2)[C@]12C(=O)Nc1ccccc12`, `COC(=O)C(CC#Cc1ccc2c(c1)[C@]1(C(=O)N2)[C@H](c2ccc(OCCO)cc2)N2[C@H](c3ccccc3)[C@H](c3ccccc3)OC(=O)[C@H]2[C@@H]1C(=O)O)C(=O)OC` is higher in z-score: -0.838 for the first, -0.336 for the second.

Going from `C=CCNC(=O)[C@H]1[C@@H]2C(=O)O[C@@H](c3ccccc3)[C@@H](c3ccccc3)N2[C@@H](c2ccc(OCCO)cc2)[C@]12C(=O)N(C(=O)OCCOC)c1ccc(C#CC3=CCCCC3)cc12` to `C=C(COC)C(=O)CC[C@H](OC(=O)c1ccccc1-c1ccccc1C(=O)O)c1ccc(CO)o1`, the z-score rises from -0.753 to 0.12.

Going from `CCC[C@@H]1C[C@@]1(CCC)[C@@H](NC(=O)c1ccco1)c1ccc(Cl)cc1` to `C[C@@]1([C@@H](NC(=O)c2cccs2)c2ccc(-c3ccccc3)cc2)C[C@H]1C1CCCCC1`, the z-score falls from -0.736 to -0.843.

With `COCC(=C=CC[C@@H](O)c1ccccc1OCCO)C[C@@H](O)c1ccccn1` the z-score was 0.0537.
